Potency data for 24 molecules are collected here from ChEMBL document CHEMBL1201862, “PubChem BioAssay data set” (2004).

The structures appear in SMILES notation. Screen size: about 400,000 compounds; about 2,100 (0.53%) were called active. Another 14% or so got no clear call; they are omitted. How the calls were made is not given here. The sample as a whole holds a higher share of actives than the screen did.

Sequence of Ataxin-2 (Homo sapiens) (Q99700 whole entry): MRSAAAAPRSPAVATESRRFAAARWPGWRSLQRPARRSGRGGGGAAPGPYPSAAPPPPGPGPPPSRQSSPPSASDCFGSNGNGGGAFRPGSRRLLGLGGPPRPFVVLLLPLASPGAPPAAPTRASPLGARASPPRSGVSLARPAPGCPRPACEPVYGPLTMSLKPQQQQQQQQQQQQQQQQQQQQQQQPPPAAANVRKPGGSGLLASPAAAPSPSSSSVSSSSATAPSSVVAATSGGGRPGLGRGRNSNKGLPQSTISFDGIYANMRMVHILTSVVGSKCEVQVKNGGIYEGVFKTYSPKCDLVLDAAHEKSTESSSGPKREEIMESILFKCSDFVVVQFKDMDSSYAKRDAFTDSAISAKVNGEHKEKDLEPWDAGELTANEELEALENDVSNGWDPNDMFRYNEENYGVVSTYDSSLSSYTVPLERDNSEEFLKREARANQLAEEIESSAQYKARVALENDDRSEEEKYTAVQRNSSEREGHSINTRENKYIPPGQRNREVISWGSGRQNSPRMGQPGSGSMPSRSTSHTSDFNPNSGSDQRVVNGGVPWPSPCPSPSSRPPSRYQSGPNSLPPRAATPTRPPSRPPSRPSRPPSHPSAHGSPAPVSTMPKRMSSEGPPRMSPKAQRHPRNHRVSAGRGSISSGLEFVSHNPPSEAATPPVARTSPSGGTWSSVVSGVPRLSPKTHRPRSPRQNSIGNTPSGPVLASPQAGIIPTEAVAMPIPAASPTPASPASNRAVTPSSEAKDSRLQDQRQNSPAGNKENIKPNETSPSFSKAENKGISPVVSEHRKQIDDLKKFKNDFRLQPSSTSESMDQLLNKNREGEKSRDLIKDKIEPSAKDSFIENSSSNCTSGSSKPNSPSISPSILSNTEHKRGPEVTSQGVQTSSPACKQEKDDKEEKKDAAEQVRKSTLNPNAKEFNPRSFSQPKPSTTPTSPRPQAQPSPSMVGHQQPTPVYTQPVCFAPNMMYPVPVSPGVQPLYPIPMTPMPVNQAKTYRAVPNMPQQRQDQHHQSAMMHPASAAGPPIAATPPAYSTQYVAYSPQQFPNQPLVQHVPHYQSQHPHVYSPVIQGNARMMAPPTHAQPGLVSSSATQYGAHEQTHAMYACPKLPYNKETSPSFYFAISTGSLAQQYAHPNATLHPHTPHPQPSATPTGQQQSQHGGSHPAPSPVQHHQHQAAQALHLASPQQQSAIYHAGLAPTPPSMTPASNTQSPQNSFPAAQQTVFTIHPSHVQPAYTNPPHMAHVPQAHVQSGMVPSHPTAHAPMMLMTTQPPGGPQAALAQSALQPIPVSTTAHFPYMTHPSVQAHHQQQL

The assay addresses Ataxin-2 (Homo sapiens) (UniProt Q99700). The assay is described as follows: qHTS for Inhibitors of ATXN expression. The assay is classed as functional.
For the molecule `CCc1ccc(-c2cc(C(=O)NN3CCOCC3)c3ccccc3n2)s1`, the Potency result is “inactive”.
In the case of `Nc1c(S(=O)(=O)c2ccccc2)c2nc3ccccc3nc2n1/N=C/c1cccc(O)c1` it was 39.8 µM (active).
Take `Cc1c(C)c2cc3c(c(C)c2oc1=O)OCN(CCc1ccccc1)C3`: the Potency entry is “inactive”.
In the case of `CCN(CC)c1ccc2c(C)c(Cl)c(=O)oc2c1` it was “inactive”.
The result for `COc1ccc(NC(=O)NS(=O)(=O)c2ccc(C)cc2)cn1` reads “inactive”; that for `O=C(CCCCC(=O)NN=Cc1ccc2c(c1)CCC2)NN=Cc1ccc2c(c1)CCC2`, “inactive”.
In the case of `Cc1nn(-c2ccccc2)c(C)c1/C=N/NC(=O)CSc1nc2ccccc2c(=O)n1-c1ccc(Br)cc1` it was 12.6 µM (active); in that of `OC[C@@H]1[C@@H](c2ccc(F)cc2)C(c2ccccc2)=NN1c1ccccc1`, “inactive”.
`CN(C)c1ccc(N=Nc2ccc(S(=O)(=O)O)cc2)c2ccccc12`: the Potency is 25.1 µM (active).
Regarding `CC(C)(C)SCCNS(=O)(=O)c1ccc(C#N)cc1`, the Potency entry was “inactive”.
The result for `CCOC(=O)c1nc(S(C)(=O)=O)ncc1Cl` reads 39.8 µM (active); that for `CCc1nnc(NC(=O)c2sc3nc4c(cc3c2N)CCCCC4)s1`, “inactive”; that for `CSc1nc(C(=O)NCc2nc(-c3cccc(NC(=O)c4ccccn4)c3)oc2C)cs1`, “inactive”.
The result for `CCS(=O)(=O)c1ccc(N=Nc2ccc(O)c3ncccc23)c(OC)c1` reads 25.1 µM (active); that for `COc1ccc(-c2ccc(/C=N/NC(=O)c3cccnc3)o2)c([N+](=O)[O-])c1`, “inactive”; that for `COc1ccc(Nc2ccc3c(c2)=NC2(CCCCC2)[N+]=3[O-])cc1`, 20 µM (active).
In the case of `CS(=O)(=O)c1ccc(C(=O)OCc2nnc(-c3ccc(Cl)cc3)o2)cc1[N+](=O)[O-]` it was 28.2 µM (active); in that of `COc1ccc2cc(CNCCOCCOCCNCc3ccc4cc(OC)ccc4c3)ccc2c1`, 29.9 µM (active).
For `O=C1C=CC(=O)N1CCCCCCN1C(=O)C=CC1=O`, the Potency was 25.1 µM (active).
In the case of `N#CC1=C(N)Oc2cc(O)c(Cl)cc2C1c1ccccc1F` (centres undefined) it was “inactive”; in that of `COc1cc(/C=C/C(=O)OCC(=O)Nc2ccc(Cl)cn2)ccc1O`, “inactive”.
For `CCOc1ccc(-c2oc3ccc(C)cc3c(=O)c2O)cc1`, the Potency result is “inactive”.
Take `CCCCCCCCCCOC(=O)Cn1c(COc2ccc(Cl)cc2)[n+](C)c2ccccc21`: the Potency is 25.1 µM (active).
Turning to `CSCCC(NC(=O)COc1ccccc1)C(=O)N1CCCCCC1` (centres undefined), the Potency entry is “inactive”.
